Experimental data published in PubChem BioAssay AID2330 (Broad Institute, 2010).
Among all 37,000 compounds or so, about 2,800 (7.6%) were called active. Roughly 1% stayed inconclusive and do not appear here. Shown is part of a subset that was picked to be rich in actives. A number with no mark means an inactive call. No stated cut-off is given here; in the data, active means inhibition above about 80%; inconclusive means no clear call, values can overlap the other calls; inactive means below that.

assay: NOMO-1 AML cell viability reduction, primary screen, STK33 inhibitor project, CellTiter-Glo luminescence (AID 2330); settings: NOMO-1 AML viability, 72 h, active compounds read high, concentration not given here

Compound | inhibition
CC1(C)CC[C@@]2(C(=O)O)C(C1)C1=CCC3[C@@]4(C)CC[C@H](O)C(C)(C)C4CC[C@@]3(C)[C@]1(C)C[C@H]2O (some centres not stated) | 108% (active)
CC1(C)C2CC[C@]3(C)C(C(=O)C=C4[C@@H]5C[C@@](C)(C(=O)O)CC[C@]5(C)CC[C@]43C)[C@@]2(C)CC[C@@H]1O (some centres not stated) | 63.8%
COc1ccc(S(=O)(=O)Nc2cccc3c2O[C@@H](CN(C)Cc2ccc(-c4ccccc4)cc2)[C@H](C)CN([C@H](C)CO)C3=O)cc1 | 22.4%
C[C@H]1CN([C@@H](C)CO)C(=O)Cc2cc(NC(=O)Nc3ccccc3)ccc2O[C@H]1CN(C)Cc1ccncc1 | 19.2%
Cc1ccc(S(=O)(=O)N(C)C[C@@H]2Oc3c(NS(=O)(=O)c4ccc(F)cc4)cccc3C(=O)N([C@@H](C)CO)C[C@H]2C)cc1 | -7.97%
CC(=O)c1cccc(NC(=O)CN(c2ccc(F)c(Cl)c2)S(C)(=O)=O)c1 | 13.8%
CC(C)NC(=O)N(C)C[C@@H]1Oc2c(NC(=O)c3nc4ccccc4s3)cccc2C(=O)N([C@H](C)CO)C[C@H]1C | -10.2%
COc1ccc(NC(=O)N(C)C[C@@H]2Oc3ccc(NS(C)(=O)=O)cc3C(=O)N([C@@H](C)CO)C[C@@H]2C)cc1 | 22.3%
C[C@@H]1CN([C@H](C)CO)C(=O)c2cccc(NS(=O)(=O)c3ccc(Cl)cc3)c2O[C@@H]1CN(C)Cc1ccc(Cl)c(Cl)c1 | 33.7%
CCC(=O)O[C@]1(C(=O)CCl)[C@@H](C)CC2C3CCC4=CC(=O)C=C[C@]4(C)[C@@]3(F)[C@@H](O)C[C@@]21C (some centres not stated) | 7.72%
CC(C)(C)c1ccc(Cn2c(=N)n(CC(=O)O)c3ccccc32)cc1 | 31%
C[C@@H]1CN([C@@H](C)CO)C(=O)Cc2cc(NC(=O)Cc3ccccc3)ccc2O[C@@H]1CN(C)Cc1ccc(Oc2ccccc2)cc1 | 127% (active)
C[C@@H]1CCCCO[C@H](CN(C)S(=O)(=O)c2cccs2)[C@@H](C)CN([C@H](C)CO)C(=O)c2cc(NC(=O)Nc3ccccc3)ccc2O1 | 11.8%
C[C@@H]1CN([C@H](C)CO)C(=O)Cc2cc(NC(=O)Cc3cn(C)c4ccccc34)ccc2O[C@@H]1CN(C)Cc1ccc(C(F)(F)F)cc1 | 112% (active)
COc1ccc(NC(=O)N(C)C[C@@H]2Oc3c(NS(C)(=O)=O)cccc3C(=O)N([C@H](C)CO)C[C@H]2C)cc1 | 12.7%
CC(C)(C)c1nc(=S)[nH][nH]1 | 17.3%
N#Cc1c(SCC(=O)Nc2ccc(F)cc2Cl)nc2c(c1C(F)(F)F)CCCCC2 | 24.5%
CCCN(Cc1cc2cccc(C)c2[nH]c1=O)S(C)(=O)=O | 10.7%
CC(=O)Oc1ccc(N(C(C)=O)S(=O)(=O)c2ccc(Cl)cc2)cc1 | 42.4%
CC1OC(OC2C(OC3C(O[C@H]4CC[C@@]5(C)C(CC[C@]6(C)C5CC=C5[C@@H]7CC(C)(C)C[C@@H](O)[C@]7(C)CC[C@]56C)C4(C)C)OC(C(=O)O)C(O)C3O)OC(CO)C(O)C2O)C(O)C(O)C1O (some centres not stated) | 25.4%
C[C@H](CO)N1C[C@H](C)[C@H](CN(C)C)Oc2c(NC(=O)C3CCOCC3)cccc2C1=O | -4.27%

Compound | inhibition
C[C@H](CO)N1C[C@H](C)[C@H](CN(C)C)Oc2ccc(NC(=O)Nc3ccc(F)cc3)cc2CC1=O | -3.06%
CN1C(=O)CC(c2ccccc2)C1=O (configuration not stated) | 14.7%
C[C@H]1CN([C@@H](C)CO)C(=O)Cc2cc(NC(=O)C3CCCCC3)ccc2O[C@H]1CN(C)C(=O)Nc1ccc(C(F)(F)F)cc1 | 11.2%
CCOC(=O)c1cnc2cc(C(F)(F)F)ccc2c1N1CCCCCC1 | 13.2%
CC1(C)CC[C@]2(C(=O)O)CC[C@]3(C)C(=CCC4[C@@]5(C)CC[C@H](OC6O[C@H](CO)[C@@H](O)[C@H](O[C@@H]7O[C@H](CO)[C@@H](O)[C@H](O)[C@H]7O)[C@H]6O)C(C)(C)C5CC[C@]43C)[C@@H]2C1 (some centres not stated) | 119% (active)
Cc1noc(C)c1NC(=O)Nc1ccc2c(c1)C(=O)N([C@H](C)CO)C[C@H](C)[C@@H](CN(C)Cc1ccc3c(c1)OCO3)OCCCC[C@@H](C)O2 | 0.0539%
O=C(CC(C(=O)O)N1CCNCC1)Nc1cccc(Cl)c1 (configuration not stated) | 9.13%
O=C(CSc1ncnc2sc3c(c12)CCCC3)Nc1ccc(F)c(Cl)c1 | -1.63%
N=c1n(CC(=O)c2ccc(Cl)c(Cl)c2)c2ccccc2n1Cc1ccccc1 | 92.6% (active)
O=C1NC(Cc2c[nH]c3ccccc23)C(=O)N2CCCC12 (configuration not stated) | 14.5%
CC(=O)N[C@@H](C(=O)O[C@H]1CCC(C)(C)[C@@H]2CCC3=C(COC3=O)[C@@]12C)C(C)C | 25.2%
C=CCn1c(SCc2nc3ccccc3[nH]2)nnc1-c1cccc(C)c1 | 1.23%
C[C@H]1CN([C@@H](C)CO)C(=O)c2cc(NS(=O)(=O)c3ccc(F)cc3)ccc2O[C@H]1CN(C)CC1CC1 | 16.3%
Cc1ccc(S(=O)(=O)Nc2ccc3c(c2)C(=O)N([C@@H](C)CO)C[C@H](C)[C@@H](CN(C)S(=O)(=O)c2ccc(C)cc2)O3)cc1 | -8.16%
C[C@@H]1CN([C@@H](C)CO)C(=O)c2cc(NC(=O)Nc3cccc4ccccc34)ccc2O[C@H]1CN(C)Cc1ccc(Cl)c(Cl)c1 | 94% (active)
Cc1ccc(S(=O)(=O)NCC(=O)N2CCN(c3ccccn3)CC2)cc1 | -2.49%
COc1ccc(NC(=O)CSc2nnc(-c3ccc(Br)cc3)n2C)cc1 | 16.2%
Cc1ccc(S(=O)(=O)N(C)C[C@H]2Oc3ccc(NC(=O)Nc4cccc5ccccc45)cc3CC(=O)N([C@H](C)CO)C[C@H]2C)cc1 | 23.8%
O=C(CSc1nccc(=O)[nH]1)Nc1ccc([N+](=O)[O-])cc1 | 11.7%
O=C(c1ccccc1Br)N1CCN(c2ccc([N+](=O)[O-])c(NCc3cccnc3)c2)CC1 | 40.2%
C[C@@H]1CC[C@]2(C(=O)O)CC[C@]3(C)C(=CCC4[C@@]5(C)CC[C@H](O)[C@](C)(C(=O)O)C5CC[C@]43C)C2[C@]1(C)O (some centres not stated) | 29.2%

Compound | inhibition
C[C@H](CO)N1C[C@H](C)[C@@H](CN(C)C(=O)Nc2ccc3c(c2)OCO3)Oc2c(cccc2N(C)C)C1=O | 13.3%
COc1ccccc1CCNC(=O)c1cnccn1 | 4.1%
COc1ccc(NC(=O)Nc2ccc3c(c2)CC(=O)N([C@@H](C)CO)C[C@H](C)[C@@H](CN(C)S(=O)(=O)c2cn(C)cn2)O3)cc1 | -12.8%
Cc1noc(C)c1NC(=O)Nc1ccc2c(c1)C(=O)N([C@@H](C)CO)C[C@@H](C)[C@@H](CN(C)CC1CCCCC1)O2 | -6.14%
COC(=O)c1cc(OC)c(OC)cc1NC(=O)COc1ccc(Cl)cc1 | 15.1%
C[C@@H]1CN([C@@H](C)CO)C(=O)Cc2cc(NC(=O)Nc3cccc4ccccc34)ccc2O[C@@H]1CN(C)CC1CCCCC1 | 117% (active)
C[C@@H]1CN([C@@H](C)CO)C(=O)c2cccc(NS(=O)(=O)c3ccc(F)cc3)c2O[C@H]1CN(C)C(=O)NC1CCCCC1 | 4.03%
COc1cc(NC(=O)COc2cc(C)c(Br)c(C)c2)c(OC)cc1Cl | 6.99%
C[C@H]1CN([C@@H](C)CO)C(=O)c2cccc(NS(=O)(=O)c3ccccc3)c2O[C@@H]1CN(C)S(=O)(=O)c1cn(C)cn1 | -9.26%
COc1ccc(S(=O)(=O)N(C)C[C@@H]2Oc3ccc(NC(=O)Cc4cn(C)c5ccccc45)cc3C(=O)N([C@H](C)CO)C[C@H]2C)cc1 | 3.23%
C[C@H](CO)N1C[C@H](C)[C@@H](CN(C)Cc2ccc3c(c2)OCO3)Oc2ccc(NC(=O)Nc3ccc(F)cc3)cc2C1=O | -1.77%
CC(C)NC(=O)Nc1cccc2c1O[C@@H](CN(C)S(=O)(=O)c1ccc(F)cc1)[C@@H](C)CN([C@H](C)CO)C2=O | -7.11%
COc1ccc(NC(=O)Nc2cccc3c2O[C@H](CN(C)S(=O)(=O)c2cccs2)[C@H](C)CN([C@@H](C)CO)C3=O)cc1 | 34.9%
COc1ccc(CN(C)C[C@H]2Oc3c(NC(=O)C4CCCCC4)cccc3C(=O)N([C@@H](C)CO)C[C@H]2C)cc1 | 2.14%
C/C=C(/C)C(=O)O[C@H]1CC(C)(C)C[C@H]2C3=CCC4[C@@]5(C)CC[C@H](O[C@@H]6O[C@H](C(=O)O)[C@@H](O[C@@H]7O[C@H](CO)[C@H](O)[C@H](O)[C@H]7O[C@@H]7O[C@H](CO)[C@@H](O)[C@H](O)[C@H]7O)[C@H](O)[C@H]6O[C@@H]6O[C@@H](C)[C@H](O)[C@@H](O)[C@H]6O)C(C)(C)C5CC[C@@]4(C)[C@]3(C)[C@@H](O)[C@@H](O)[C@@]12CO (some centres not stated) | 119% (active)
Cc1cc(=O)[nH]c(SCc2cn3c(C)cc(C)nc3n2)n1 | -6.02%
C=CC(C)(O)CCC1(C)C2=C(C(OC(C)=O)C(OC(C)=O)C1C)C(C)(C)CCC2 (configuration not stated) | 115% (active)
C[C@H]1O[C@@H](O[C@H]2[C@@H](O)C[C@H](O[C@H]3[C@@H](O)C[C@H](O[C@H]4CC[C@]5(C)C6C[C@@H](O)[C@]7(C)[C@@H](C8=CC(=O)OC8)CC[C@]7(O)C6CC[C@@H]5C4)O[C@@H]3C)O[C@@H]2C)C[C@H](O)[C@@H]1O (some centres not stated) | 112% (active)
COC(=O)c1c(NC(=O)COc2ccc(C(C)C)c(C)c2)sc2c1CCC2 | -13.1%
C[C@H](CO)N1C[C@H](C)[C@H](CN(C)Cc2ccc(C(F)(F)F)cc2)Oc2ccc(NS(C)(=O)=O)cc2C1=O | 3.14%
